Assay results reported in ChEMBL document CHEMBL3988442, “University of Dundee, Small-Polar-MMV Screening Library” (2021).
In all, about 53,000 compounds went through this assay and about 900 (1.7%) showed an effect of 50% or more. Many of the other results were omitted from the sample, so strong results are more common in it than they were.

Tested on: Mycobacterium tuberculosis
Experiment: Cornell - Phenotypic assay to identify agents that inhibit growth of Mycobacterium tuberculosis
Assay type: functional
Parameters: scale not given: direction of the effect not stated beside the values
Conditions: 10 mM as filed; unlikely as a test dose

Compound	Percent Effect [%]
Cc1ccc(N2N=C(C(N)=O)S(=O)(=O)c3cccnc32)cc1	106.9
O=C(Nc1cccn(Cc2ccc(F)cc2)c1=O)c1cnc[nH]1	15.84
Oc1ccc(N2CCN(Cc3ccc(F)cc3Br)CC2)cc1	105.2
c1cc(CN2CCCN(c3ccc4cc[nH]c4n3)CC2)ccn1	-9.703
Cc1cc2ccccc2n1CCC(=O)N1CCC[C@H]1C(N)=O	9.96
CN(Cc1cccc(F)c1)Cc1nc2c(cnn2C)c(=O)[nH]1	-23.35
CCN1Cc2cc3c(cc2NCCC1=O)OCO3	-32.17
c1cnc(Nc2ccc(C3CCCCN3Cc3ccncc3)cn2)nc1 (stereo not given)	63.94
COCCn1ccc2c(C(=O)Nc3nc4c(s3)CCC4)cccc21	15.95
Cc1nc(N(C)C)cc(C2(C)CCNCC2)n1	3.518
CN(C)C(=O)N1C[C@@H]2CC[C@H](C1)N(Cc1nnc(-c3ccco3)o1)C2	-11.16
CCCN(C(=O)c1cnccn1)c1nc2c(s1)CCc1c-2cnn1C	25.49
O=C(O)C(F)(F)F.O=C(c1ncccn1)N1C[C@H]2CCC[C@@]2(COc2ccccn2)C1	-0.9925
COc1ccc(NC(=O)Cn2c(=O)nc(N)c3cc(C)sc32)cc1	0.3474
CC(=O)N1CCC(c2nc(C)cc(-c3ccccc3C(=O)O)n2)CC1	-42.06
COc1cccc(N2CCN(C(=O)COc3c(C)occc3=O)CC2)c1	16.48
Cc1cn2c(n1)CCC(NC(=O)CCOc1cccc(F)c1)C2 (stereo not given)	5.433
Cc1cnn(C2CN(Cc3nc(-c4ccccc4C)no3)C2)c1	-13.18
CCS(=O)(=O)Nc1ccc(C(=O)NCCCN2CCCC2)cc1	-15.51
CS(=O)(=O)N1CC[C@]2(O)CCN(CCCC(=O)c3ccccc3)C[C@@H]2C1	2.425
CCOc1c(Br)cc(C2C3=C(COC3=O)Nc3[nH]nc(C)c32)cc1OC (stereo not given)	33.99
Cc1noc(CN(CCO)Cc2cc(Br)ccc2F)n1	29.28
Cc1ccc(CSc2ncc(Br)c(C(=O)O)n2)cc1	1.969
CCOc1ccccc1CCC(=O)Nc1c(C)nn(C)c1C	-20.08
CCc1nnc(NC(=O)c2c3c(nn2C2CCS(=O)(=O)C2)CCC3)s1 (stereo not given)	-18.44
O=C(CC1CC1)N1CCC2(CC1)CN(Cc1cccnc1)C(=O)CO2.O=C(O)C(F)(F)F	2.615
COc1ccccc1OCCN(C)c1cc(C)nc(N)n1	-1.717

Compound	Percent Effect [%]
CCC(C)N1CCc2nc(N3CCCC3)nc(NC(C)C)c2C1 (stereo not given)	-13.77
CC1(c2ccccc2)CCCN(Cc2cncn2C2CCCC2)C1 (stereo not given)	105.1
CC(=O)N1CCCN(C(=O)NCCNc2cnccn2)CC1	8.364
Cc1nc(Cn2c3c(ccc2=O)CC(NC(N)=O)CC3)cs1 (stereo not given)	-11.16
COCCCn1c(CN2CCSCC2)cnc1S(=O)(=O)C1CCCC1	27.36
CN(C)S(=O)(=O)N1CCOC(c2cccc(-c3cncnc3)n2)C1 (stereo not given)	50.13
c1ccc(N2CCOCC3(CCCN(c4nccs4)C3)C2)nc1 (stereo not given)	23.66
Cc1csc2c(C3CCN(CCCOc4ccccc4)CC3)nc(C)n12	35.94
CC(C)Cn1nc2ccc(S(=O)(=O)N3CCC(C)CC3)cn2c1=O	2.551
COC(=O)C(NC(=O)COC1CCCCC1)c1ccccc1 (stereo not given)	43.33
COc1ccc(NC(=O)CCn2nc(-c3cccs3)oc2=O)cc1OC	-4.295
COc1nsc2nc(C3CCCN3C(C)=O)ccc12 (stereo not given)	51.54
COc1ccc(-n2cc(CCO)cn2)cc1C(N)=O	-5.342
O=C(NCCCN1CCCCC1)c1ccc(-n2ccc3ccccc32)s1	59.15
CN(CC(=O)NCCc1ccccn1)C(=O)c1cccs1	-9.987
Cc1cc(Nc2ccc(F)cn2)cc(C2CCN(Cc3ncc[nH]3)C2)n1 (stereo not given)	67.32
CNc1cncc(C2CCCN2C(=O)CCn2ccnc2)n1 (stereo not given)	-11.08
Cc1ncsc1-c1nnc(C2CCCN2C(=O)Cn2cccn2)o1 (stereo not given)	-1.275
CCN(C(=O)Cc1ccc(NCc2nccn2C)cc1)c1ccccc1	9.386
CCc1ccc(S(=O)(=O)Nc2cc(C(=O)O)c(F)cc2F)s1	1.964
CCOC(=O)C1CCN(C(=O)c2cc(F)ccc2-n2cnnn2)CC1	-0.0971
c1ccn(Cc2nnc3n2CCCN(c2cnccn2)C3)c1	-17.01
COC(=O)c1ccc(NCc2csc(C)n2)cc1Cl	15.32
CN(C)CCNC(=O)c1ccn(-c2ccc3ccccn23)n1.O=C(O)C(F)(F)F	12.93
CN(c1ncccc1CNC(=O)c1cscn1)C1CCCCC1	20.11
CN1CC(Nc2nc3c(cnn3C(C)(C)C)c(=O)[nH]2)CCC1=O (stereo not given)	12.63
Cc1cc(C2CCCCN2C(=O)c2cccn2C)nc2nccn12 (stereo not given)	14.54

Compound	Percent Effect [%]
CC(C)c1cc(CN2CCNCC2)no1	107.4
COc1cc(C(=O)N(CCC#N)Cc2ccccn2)ccc1C	2.226
Cc1cccc(NC2CCN(C(=O)Nc3ccncc3)CC2)n1	-35.06
Cc1cc(NCc2cccc(C#N)c2)ccc1C(=O)N(C)C	22.32
O=C(NCc1ccc(F)cc1)N1CCC(C2OCCO2)CC1	9.763
Cc1ncc2c(n1)C1(CCN(C(=O)C(C)C)CC1)OCC2.Cl	54.97
N#Cc1cccnc1OC1CCN(C(=O)c2cc(C3CC3)on2)CC1	39.39
Cc1nc(C(=O)Nc2cccnc2)c(C(C)C)s1	51.63
Cc1noc(CCCC(=O)NCCc2cc3ccccc3[nH]2)n1	55.01
Cc1ccc(-n2cc(S(=O)(=O)Nc3cccc(C(=O)O)c3C)cn2)cc1	9.419
Cc1ccc(-c2nnc(CNCCn3cc(C)cn3)o2)cc1	51.67
Cc1ncc(CN2CCC(c3nc(O)cc(-c4ccsc4)n3)CC2)cn1	21.36
Cc1nc(C)c(C(C)NCc2c(C(C)C)nn(C)c2N(C)C)s1 (stereo not given)	21.22
O=c1[nH]cc(N2CCCCC2)c(=O)[nH]1	4.601
NC(=O)Nc1cccc(Oc2ccccn2)c1	3.298
Cc1nc([C@@H]2C[C@@H]3CCN(C(=O)Cc4ccsc4)C[C@H]3O2)no1	-0.3005
Cc1cc(C)nc(N2CCC(C(=O)O)(n3ccc(C(C)(C)C)n3)CC2)n1	67
Br.Cc1ccc(N(CC(=O)c2ccc(Br)cc2)C2=NCCCCC2)cc1	102.8
CN(C)C(=O)C1CN(Cc2ccc(C#N)cc2F)c2ccccc2O1 (stereo not given)	104.6
CC(C)Cn1ccc2c(NC(=O)c3n[nH]c4c3CCC4)cccc21	50.74
COc1ccccc1C1CC(=O)Nc2c1c(=O)[nH]n2C1CCCC1 (stereo not given)	42.49
CCN(C)S(=O)(=O)N1CCCC(c2nc(-c3ccccc3)c[nH]2)C1 (stereo not given)	-4.787
Cc1ncncc1C(=O)N1CCCC(Cc2nccs2)C1 (stereo not given)	-16.51
CCCN(CC(=O)NC)C(=O)c1ccc(-c2nc(C)cs2)cc1	8.736
CN(C)C(=O)C1CN(Cc2ccc(C#N)cc2)c2ccccc2O1 (stereo not given)	104.5
CCC(=O)Nc1ccc(C(C)Nc2nc3c(cnn3C)c(=O)[nH]2)cc1 (stereo not given)	16.12
Cc1cc(C(=O)N2CCN(c3ncc4c(n3)CCOC4)CC2)sc1C	45.6

Compound	Percent Effect [%]
CNC(=O)NC(=O)CN1CCN(c2ccc(C(=O)OC)cc2)CC1C (stereo not given)	-3.666
Fc1cc(F)cc(CN2CCC(c3cc4ncccc4cn3)CC2)c1	48.17
Cc1ccccc1CC(=O)NCc1cnc(CC2CCN(C)CC2)cn1	48.16
Cl.O=S(=O)(N1CCCC1)N1CC[C@H](c2ccccc2)[C@H]2NCCCC[C@H]21	-130.5
Cn1cc(CN2CCC(c3cc(COc4ccc(Cl)cc4)[nH]n3)C2)cn1 (stereo not given)	8.733
Cc1nn(C)c(Cl)c1C1CCCN1C(=O)c1cnc[nH]1 (stereo not given)	8.572
Cc1cc(NS(=O)(=O)c2ccc(Cl)s2)ccc1-n1cccc1C(=O)O	25.94
Cc1nn2cc(CNc3nccc(CCC(F)(F)F)n3)nc2s1	14.28
Cc1cccc(CNC(Cc2ccsc2)c2nc(C)c(C)s2)n1.Cl (stereo not given)	47.96
CCNC(=O)[C@H]1CN(Cc2ccccc2)C[C@@H]1C(=O)c1ccccc1	41.32
CCCn1cc(-c2cc(-c3c[nH]cn3)c(C#N)c(N)n2)c(C)n1	4.241
CN1N=C(C(=O)N2CCCCC2)S(=O)(=O)c2ccccc21	-10.66
Cn1ncc2c1NC(=O)CC2c1ccccc1Cl (stereo not given)	-9.252
Cc1ccc(S(=O)(=O)Nc2ccc(-n3cccc3C(=O)O)c(C)c2)s1	77.19
CN(C)[C@@H]1CN(Cc2cccnc2)C[C@H]1c1cn(C)c2ccccc12.Cl	6.134
Cl.NCCc1cn(Cc2ccccn2)c2ccccc12	-5.41
CCn1c(CN(C)Cc2cnc(C)s2)nc2c(F)cccc21	21.09
O[C@@H]1CN(c2nc3ccccc3s2)CC[C@H]1c1ccc2c(c1)OCO2	18.1
Cc1ncc(S(=O)(=O)Nc2ccnn2C(C)C)[nH]1	85.6
Cc1cc(-c2nccs2)nc(C2CCN(Cc3cccs3)CC2)n1	25.07
Cc1cccc(CN2CCC3(CCN(c4ncccn4)CC3)C2=O)c1.O=C(O)C(F)(F)F	58.32
Cc1cc(C)n(CCNc2ncnc3c2NC(=O)CN3)n1	18.99
COc1ccc(-c2cc(C3CCCCCN3S(=O)(=O)N(C)C)on2)cc1 (stereo not given)	15.93
Cc1cc(=O)[nH]c(-n2nc(-c3ccccc3)cc2N)n1	94.92
